About 14,000 (4.5%) of roughly 310,000 compounds showed an effect of 50% or more. Effects have a minus sign here. The list comes from a sample in which strong results are over-represented; it also holds similar structures and randomly drawn compounds.
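Note: peak tail current of the secondary pulse compared with the same well before compound.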

The target in the test is human ether-à-go-go-related gene (hERG) potassium channel (human, UniProt Q12809). As to the kind of experiment: primary screen, population patch clamp on CHO cells stably expressing hERG; higher = less effect of the substance.
human ether-à-go-go-related gene (hERG) potassium channel, sequence (Q12809 whole entry, looked up): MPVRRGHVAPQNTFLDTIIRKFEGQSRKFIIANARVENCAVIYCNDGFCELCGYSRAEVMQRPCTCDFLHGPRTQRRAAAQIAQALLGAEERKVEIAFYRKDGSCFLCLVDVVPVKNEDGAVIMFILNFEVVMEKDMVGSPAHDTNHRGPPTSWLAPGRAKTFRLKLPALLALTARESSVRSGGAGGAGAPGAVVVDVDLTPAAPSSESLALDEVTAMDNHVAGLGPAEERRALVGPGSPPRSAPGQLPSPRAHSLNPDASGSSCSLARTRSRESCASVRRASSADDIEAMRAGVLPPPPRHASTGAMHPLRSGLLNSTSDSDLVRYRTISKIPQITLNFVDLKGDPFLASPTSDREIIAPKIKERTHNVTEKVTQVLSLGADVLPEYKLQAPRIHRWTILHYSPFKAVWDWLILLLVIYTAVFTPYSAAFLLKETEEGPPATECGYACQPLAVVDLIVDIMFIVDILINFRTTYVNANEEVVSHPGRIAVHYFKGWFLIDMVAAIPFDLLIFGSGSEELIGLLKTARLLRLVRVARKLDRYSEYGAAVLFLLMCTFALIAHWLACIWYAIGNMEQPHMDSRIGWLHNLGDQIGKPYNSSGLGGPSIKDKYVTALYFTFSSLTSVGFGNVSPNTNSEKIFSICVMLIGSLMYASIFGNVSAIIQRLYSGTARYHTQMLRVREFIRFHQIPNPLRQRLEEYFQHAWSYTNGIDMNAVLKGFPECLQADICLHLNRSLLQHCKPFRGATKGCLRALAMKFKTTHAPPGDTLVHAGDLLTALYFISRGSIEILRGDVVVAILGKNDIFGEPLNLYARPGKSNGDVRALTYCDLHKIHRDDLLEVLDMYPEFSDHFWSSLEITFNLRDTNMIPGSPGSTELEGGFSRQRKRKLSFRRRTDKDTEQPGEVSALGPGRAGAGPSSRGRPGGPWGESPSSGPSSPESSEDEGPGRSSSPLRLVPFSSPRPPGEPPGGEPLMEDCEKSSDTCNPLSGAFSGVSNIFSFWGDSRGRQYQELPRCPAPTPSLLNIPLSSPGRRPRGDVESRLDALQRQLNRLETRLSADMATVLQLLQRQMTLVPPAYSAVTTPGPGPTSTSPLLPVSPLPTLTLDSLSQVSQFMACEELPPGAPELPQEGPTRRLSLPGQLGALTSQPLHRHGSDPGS
Take `COc1cccc(C(=O)N2CCN(CCCc3ccccc3)CC2)c1OC.O=C(O)C(=O)O`: the “hERG current change (%, negative = inhibition) at 10uM” value is -46.7%. The figure for `CC(=O)Nc1ccc(S(=O)(=O)N(C)CC(=O)Nc2cccc(S(=O)(=O)N3CCCC3)c2)cc1` is -8.1%; for `Cc1ccc(N(Cc2ccccc2)C(=O)c2cccc(S(=O)(=O)N3CCN(C)CC3)c2)cc1` it is -52.7%. Regarding `COc1ccc(NC(=S)N(CCCN2CCOCC2)Cc2ccccn2)cc1`, the “hERG current change (%, negative = inhibition) at 10uM” value turned out to be -14.4%.

`Cc1cc(/C=C2/C(=O)N(C)C(=S)N2C)ccc1N1CCCC1`: the “hERG current change (%, negative = inhibition) at 10uM” value is recorded as 7.27%.

For the compound `O=[N+]([O-])c1cccc(-c2ccc(SCc3cccnc3)nn2)c1`, the “hERG current change (%, negative = inhibition) at 10uM” value is recorded as -55%. Take `O=C(Oc1cc2oc(=O)cc(-c3ccccc3)c2cc1Cl)C1CCCCC1`: the “hERG current change (%, negative = inhibition) at 10uM” value is given as 4.05%. For `CCOCCCn1c(=N)c(S(=O)(=O)c2ccccc2)cc2c(=O)n3cc(C)ccc3nc21`, the “hERG current change (%, negative = inhibition) at 10uM” value is -19.1%. Then `Cc1cc(Nc2ccc3c(c2)OCCO3)n2nc(C)nc2n1`, with -9.32%; and `O=C1CC2(CCN(C(=O)C3CC(=O)N(c4ccc(F)cc4)C3)CC2)Oc2ccccc21` (stereo not drawn), with -78.7%; and `CCN(CC)CCNc1cc(C)c(C#N)c2nc3ccccc3n12`, with -20.6%. On to `COc1cccc(NS(=O)(=O)c2ccc3c(c2)n(C)c(=O)c(=O)n3C)c1`, for which the “hERG current change (%, negative = inhibition) at 10uM” value is -6.59%.

As for `Br.Cc1ccccc1Cn1c(=N)n(CC(=O)c2ccco2)c2ccccc21`, the “hERG current change (%, negative = inhibition) at 10uM” value was -65%.

For the compound `COc1ccc(N(C(C)C(=O)N/N=C/c2ccc(OC(C)C)cc2)S(C)(=O)=O)cc1` (stereo not drawn), the “hERG current change (%, negative = inhibition) at 10uM” value is -52.4%.

Regarding `Cc1cc(/C=C2\SC(=S)NC2=O)c(C)n1-c1ccccc1`, the “hERG current change (%, negative = inhibition) at 10uM” value is on record as 14.6%.

Regarding `COc1cc(OC)c(OC)cc1CCC(C)NC(=O)Cc1ccccc1` (stereo not drawn), the “hERG current change (%, negative = inhibition) at 10uM” value is listed as 5.68%. Take `O=C(C1CCCN1S(=O)(=O)c1cccc2nsnc12)N1CCCCC1` (stereo not drawn): the “hERG current change (%, negative = inhibition) at 10uM” value is listed as 11%. As for `Cc1ccc2c(c1)c1c(n2CC(O)CN2CCC(C)CC2)CCCC1` (stereo not drawn), the “hERG current change (%, negative = inhibition) at 10uM” value is recorded as -58.1%. Turning to `CCN(C(=O)COC(=O)C1CCN(S(=O)(=O)c2ccc(C)c(C)c2)CC1)C1CCS(=O)(=O)C1` (stereo not drawn), the “hERG current change (%, negative = inhibition) at 10uM” value is given as -7.82%.

`Nc1nc(Cl)cc(Oc2ccc(Cl)cc2)n1`: the “hERG current change (%, negative = inhibition) at 10uM” value is on record as 9.29%.

Turning to `CCN(CC(=O)Nc1cccc(S(=O)(=O)N2CCOCC2)c1)Cc1ccccc1`, the “hERG current change (%, negative = inhibition) at 10uM” value is recorded as -4.27%. Then `CCCC(C)NS(=O)(=O)c1ccccc1` (stereo not drawn), with -18.4%. On to `CCOC(=O)N1CCN(C(=O)C(NS(=O)(=O)c2cccc3nsnc23)c2ccccc2)CC1` (stereo not drawn), for which the “hERG current change (%, negative = inhibition) at 10uM” value was -47.1%.

On to `O=C1/C(=N\S(=O)(=O)c2cccs2)C([n+]2ccccc2)=C([O-])c2ccccc21`, for which the “hERG current change (%, negative = inhibition) at 10uM” value is on record as 33.6%. `O=C(CCC1CCN(Cc2ccccc2Cl)CC1)NC1CC1`: the “hERG current change (%, negative = inhibition) at 10uM” value was found to be -23.2%. Then `O=C(Nc1ccc(F)cc1)c1cc(S(=O)(=O)N2CCOCC2)cs1`, with -11%; and `Cc1cc(=O)oc2cc(OCC(=O)N3C[C@H]4C[C@@H](C3)c3cccc(=O)n3C4)ccc12`, with 1.52%; and `Clc1ccccc1CSc1nnc(-c2cccnc2)n1Cc1ccco1`, with -43.1%. In the case of `O=C(NCCc1cccc(Cl)c1)c1cccc([N+](=O)[O-])c1`, the “hERG current change (%, negative = inhibition) at 10uM” value turned out to be -15.7%. As to `Cc1cc(=O)oc2ccc(OC(=O)c3cccc(S(=O)(=O)N4CCOCC4)c3)cc12`, the “hERG current change (%, negative = inhibition) at 10uM” value is on record as -70.5%. For `CC(=O)NC(CC(=O)OCc1ccc([N+](=O)[O-])cc1)c1ccccc1` (stereo not drawn), the “hERG current change (%, negative = inhibition) at 10uM” value is given as -63.1%. Then `Cc1cccc(NC(=S)N(CCN(C)C)Cc2cc3cc(C)ccc3[nH]c2=O)c1`, with -16.5%; and `O=C(NC(=S)NCCO)c1sc2ccccc2c1Cl`, with -0.142%. Take `COc1ccc(CNC(=O)C2CC(c3ccccc3[N+](=O)[O-])=NO2)cc1` (stereo not drawn): the “hERG current change (%, negative = inhibition) at 10uM” value worked out at -27.7%. Regarding `N/C(=N\OC(=O)c1ccc(=O)n(Cc2ccc(Cl)cc2)c1)c1ccccn1`, the “hERG current change (%, negative = inhibition) at 10uM” value is -33.2%.

`COc1cc(C(=O)NCC(=O)OCC(=O)N2CCc3ccccc32)cc(OC)c1OC`: the “hERG current change (%, negative = inhibition) at 10uM” value is listed as 3.43%.

On to `CCOc1ccc(/C(O)=C2/C(=O)C(=O)N(c3ncccn3)C2c2ccccc2)cc1` (stereo not drawn), for which the “hERG current change (%, negative = inhibition) at 10uM” value came to -4.75%. For the compound `COCCn1c(N)c(C(=O)NCC2CCCO2)c2nc3ccccc3nc21` (stereo not drawn), the “hERG current change (%, negative = inhibition) at 10uM” value is given as -7.66%.

In the case of `Cc1ccc(OCCCCN2CCc3ccccc3C2)cc1.Cl`, the “hERG current change (%, negative = inhibition) at 10uM” value stood at -34.9%. The figure for `CN(C)CCNc1ccc(Cl)cc1[N+](=O)[O-]` is -18.7%; for `COc1ccc(CCN2C(=O)CC(NNc3ccc([N+](=O)[O-])cc3)C2=O)cc1OC` (stereo not drawn) it is -52.8%.

On to `COC(=O)c1ccc(CSc2nnc3n(Cc4ccccc4OC)c(=O)c4ccccc4n23)o1`, for which the “hERG current change (%, negative = inhibition) at 10uM” value is given as -19.3%. With `N#CC(c1ccc(Cl)cc1)c1ccc2c(C(F)(F)F)cc(C(F)(F)F)nc2n1` (stereo not drawn), the “hERG current change (%, negative = inhibition) at 10uM” value is listed as 6.7%. On to `Cc1cc(C)cc(N(C(=O)c2cc3ccccc3oc2=O)C2C=CS(=O)(=O)C2)c1` (stereo not drawn), for which the “hERG current change (%, negative = inhibition) at 10uM” value is listed as -55.4%. `COc1ccc2[nH]c(=O)c(CN(Cc3cccnc3)C(=O)Nc3ccccc3)cc2c1`: the “hERG current change (%, negative = inhibition) at 10uM” value is -54.6%.

`O=C(NC(=S)Nc1ccc(CN2CCOCC2)cc1)c1ccc(-c2cccc(Cl)c2)o1`: the “hERG current change (%, negative = inhibition) at 10uM” value was determined as 7.11%. The figure for `CCOc1cc(/C=N/NC(=O)CN2CCCCC2)ccc1OCc1ccc(Cl)cc1` is 7.37%; for `COc1ccc(C(CNC(=O)c2oc3ccc(OC)cc3c2C)N2CCCC2)cc1` (stereo not drawn) it is -67.5%.

In the case of `CSc1cccc(NC(=O)c2ccccn2)c1`, the “hERG current change (%, negative = inhibition) at 10uM” value is reported as 7.57%. On to `O=C(CN1CCN(C(=O)c2c(F)cccc2F)CC1)Nc1ccccc1C(F)(F)F`, for which the “hERG current change (%, negative = inhibition) at 10uM” value turned out to be -20.9%. Then `COc1ccc(C(=O)CC(=O)C(=O)Nc2ccc(Cl)cc2)cc1`, with 7.74%; and `Cc1ccccc1CN1C[C@@H]2C[C@@H](c3ccc4nsnc4c3)N3CCC[C@@]23C1=O`, with -18.1%; and `O=C(Cc1ccc([N+](=O)[O-])cc1)N1CCc2ccccc2C1`, with -17.7%. `CCCCNC(=O)CSc1nnc(NC(C)=O)s1`: the “hERG current change (%, negative = inhibition) at 10uM” value is reported as -10.6%. Regarding `CCOC(=O)c1c(CSc2ccccc2)n(C)c2cc(Br)c(OCC(O)CNC(CO)(CO)CO)cc12` (stereo not drawn), the “hERG current change (%, negative = inhibition) at 10uM” value stood at 2.71%.

With `O=C(O)C1(c2ccccc2)CCN(S(=O)(=O)c2cccs2)CC1`, the “hERG current change (%, negative = inhibition) at 10uM” value stood at 5.95%.

On to `COc1ccc(CCNCc2ccncc2)cc1.O=C(O)C(=O)O`, for which the “hERG current change (%, negative = inhibition) at 10uM” value was -13.7%. The figure for `O=C(Cn1[nH]c(=O)c2ccccc2c1=O)OCC(=O)N(Cc1ccccc1)Cc1ccccc1` is 4.4%; for `Cn1c(C(=O)NCc2cccnc2)cc2sccc21` it is -10.2%. The figure for `CN1CCN(/N=C/c2nc(-c3ccc(Cl)cc3)n3ccccc23)CC1` is -62.1%; for `O=C(c1ccco1)N1CCN(Cc2cc(=O)c(OCc3ccc([N+](=O)[O-])cc3)co2)CC1` it is -76.2%. Turning to `COc1ccc(S(=O)(=O)NCC(c2cccnc2)N2CCN(Cc3ccccc3)CC2)cc1` (stereo not drawn), the “hERG current change (%, negative = inhibition) at 10uM” value was -58.5%. Then `COCCN1C(=O)/C(=C/c2ccc(OCc3ccc(C(=O)O)cc3)c(OC)c2)SC1=Nc1ccccc1`, with 7.58%. As to `COc1ccccc1-n1c(SCC(=O)Nc2cccc3ccccc23)nc(O)cc1=O`, the “hERG current change (%, negative = inhibition) at 10uM” value is on record as 5.56%. Then `Cc1ccc(-c2cc(C(F)F)n3ncc(C(=O)N4CCCc5ccccc54)c3n2)cc1`, with 3.94%; and `O=C(NCC(=O)N1CCCC(C(F)(F)F)C1)c1ccc2ccccc2c1` (stereo not drawn), with -11.3%; and `COc1ccc(-n2cc(CNCCc3nc(C)cc(C)n3)c(-c3ccccc3Cl)n2)cc1`, with -62.6%. As to `C=CCn1c(SCc2ccccc2)nc2c1c(=O)[nH]c(=O)n2C`, the “hERG current change (%, negative = inhibition) at 10uM” value is reported as -21.6%. Take `CC(C)C(=O)Nc1sc2c(c1C#N)CCCCC2`: the “hERG current change (%, negative = inhibition) at 10uM” value was determined as 9.53%. As to `COC(CNC(=O)CCc1c(C)nc2c(-c3ccc(F)cc3)c(C)nn2c1C)OC`, the “hERG current change (%, negative = inhibition) at 10uM” value is on record as -21.8%. Turning to `CCOCC(=O)N1CCN(c2ccc([N+](=O)[O-])cc2)CC1`, the “hERG current change (%, negative = inhibition) at 10uM” value was -71.8%. Turning to `CC(C)(C)c1ccc(C(=O)C2CCCN(C3CCC3)C2)cc1` (stereo not drawn), the “hERG current change (%, negative = inhibition) at 10uM” value was -18.4%. `CC1=C(C(=O)N2CCCC(CCC(=O)NCc3ccc(F)c(F)c3)C2)OCCO1` (stereo not drawn): the “hERG current change (%, negative = inhibition) at 10uM” value turned out to be 3.36%.

`O=C(CN(Cc1ccccc1)S(=O)(=O)c1ccc(F)cc1)NCc1ccccn1`: the “hERG current change (%, negative = inhibition) at 10uM” value is -10.6%. As to `Cn1cc(C(=O)c2ccc(Cl)cc2)cc1-c1nc2ccccc2n1C`, the “hERG current change (%, negative = inhibition) at 10uM” value was -47.9%. `CC1(C)Cc2cccc(OCC(=O)N3CCN(c4ccccc4)CC3)c2O1`: the “hERG current change (%, negative = inhibition) at 10uM” value is on record as -45.6%. On to `O=S(=O)(NCCc1ccc(F)cc1)c1cccc2cccnc12`, for which the “hERG current change (%, negative = inhibition) at 10uM” value was -0.538%.

Turning to `CCS(=O)(=O)Nc1ccc(C2=NN(C(=O)c3ccco3)C(c3ccco3)C2)cc1` (stereo not drawn), the “hERG current change (%, negative = inhibition) at 10uM” value is on record as -7.66%. In the case of `O=C(c1ccccc1)c1ccc(OCC(O)CNC2CCCc3ccccc32)cc1` (stereo not drawn), the “hERG current change (%, negative = inhibition) at 10uM” value is given as -31.7%.

Consider `O=C(CC12CC3CC(CC(C3)C1)C2)Nc1cccc2ncccc12`, for which the “hERG current change (%, negative = inhibition) at 10uM” value is -23%. For the compound `COc1ccc(Cc2nnc(SCC(=O)N3CCCC3)o2)cc1`, the “hERG current change (%, negative = inhibition) at 10uM” value is 2.54%. In the case of `NC(=O)c1nn(Cc2ccccc2)c(=O)c2ccccc12`, the “hERG current change (%, negative = inhibition) at 10uM” value is 4.12%. Regarding `Cc1cc(C)c(S(=O)(=O)N2CCCOC2CNC(=O)C(=O)NCc2cccnc2)c(C)c1` (stereo not drawn), the “hERG current change (%, negative = inhibition) at 10uM” value is given as 8.23%. Take `CCN(C(=O)CCS(=O)(=O)c1cc2c(cc1Cl)NC(=O)CO2)c1ccccc1`: the “hERG current change (%, negative = inhibition) at 10uM” value is listed as -21.8%.

These data come from paper PMC4336329 (PLoS ONE, 2015).
